# BH1578 lux ind – quorum light induction in luxS cqsA deficient V. cholerae. V. cholerae BH1578 lux reporter, luminescence, 6 h. activation, % at 18.7 µM. 0.16% of 350,000 active. AID 588436; in the data active means activation mostly above about 9.7%, no sharp cut-off
# 3CLpro inhibitor – SARS-CoV 3CLpro protease inhibition; AID 1706; P0C6X7; 0.14% of 290,000 active; recombinant SARS-CoV 3CLpro, quenched FRET peptide cleavage; inhibition, % at 6 µM; in the data active means inhibition above about 12%
# FBA Mtb inh – Mtb fructose-bisphosphate aldolase inhibition. P9WQA3. inhibition, % at 1 µM. purified M. tuberculosis FBA, fluorescence read-out. 2.3% of 360,000 active; in the data active means inhibition above about 27%;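 further: 0% = vehicle and 100% = reference inhibitor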
# Target sequence (P9WQA3 whole entry, looked up): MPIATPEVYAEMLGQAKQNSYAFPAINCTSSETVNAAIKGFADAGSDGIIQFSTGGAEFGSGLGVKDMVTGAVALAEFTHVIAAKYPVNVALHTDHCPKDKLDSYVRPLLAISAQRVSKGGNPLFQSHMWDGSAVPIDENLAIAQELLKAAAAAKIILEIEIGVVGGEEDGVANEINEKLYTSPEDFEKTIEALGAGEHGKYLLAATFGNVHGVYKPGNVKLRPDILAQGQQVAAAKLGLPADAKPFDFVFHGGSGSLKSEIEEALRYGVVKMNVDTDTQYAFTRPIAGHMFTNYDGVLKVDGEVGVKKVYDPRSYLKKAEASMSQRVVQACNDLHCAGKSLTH
# PrPC surface inh – inhibitors of human cell surface prion protein PrPC; inhibition, % at 13.8 µM; P04156; TR-FRET read-out; 0.43% of 370,000 active; AID 720596; in the data active means inhibition above about 24%; further: 0% = median of the test wells and 100% = reference compound wells
# GDH-TPI counter – counter-screen for M. tuberculosis FBA inhibitors: GDH-TPI coupled enzymes | GDH-TPI coupled enzyme counterscreen, NADH absorbance | inhibition, % at 4.8 µM | 1.2% of 360,000 active | AID 588335; in the data active means inhibition above about 30%;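 further: 0% = DMSO wells and 100% = wells lacking the enzyme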
# Starred values were filed as active, the others as inactive; i = inactive; . = not tested or not shown; + = active, no number. In the library only some 3.9% were active in any assay of this set; here they are far more common.
SMILES,BH1578 lux ind,3CLpro inhibitor,FBA Mtb inh,PrPC surface inh,GDH-TPI counter
CC(C)N=Cc1c(O)[nH]c2ccccc12,-0.2,-4.5,-1.6,-1.6,16.2
Cc1ccc(S(=O)(=O)Nc2cccc(C(=O)N3CCC(C(N)=O)CC3)c2)cc1,-1.3,.,0.8,-4.2,10.8
COc1ccc2c(c1)C(C)=CC(C)(C)N2S(=O)(=O)c1ccc(NC(C)=O)cc1,-0.6,3.2,0.1,8.8,8.6
O=C(COC(=O)c1cccc(S(=O)(=O)Nc2ccc(F)cc2)c1)NCCN1C(=O)CSC1=O,i,.,-0.6,-4.0,-7.0
O=C(CNC(=O)c1cccs1)N=Nc1c(O)[nH]c2ccc([N+](=O)[O-])cc12,i,-10.1,-2.2,-33.6,34.5*
CCOc1ccc(OCC(=O)Nc2cc(Cl)ccc2-n2cncn2)cc1,0.0,.,2.0,-8.6,-5.5
Cc1cccc(-n2nc([N+](=O)[O-])c(=NC3CCN(Cc4ccccc4)CC3)n2O)c1,0.5,2.4,-1.0,-22.6,16.9
Cc1cc[n+](-c2[nH]c(=O)sc2/C=N/NC([S-])=Nc2ccccc2)cc1C,-0.2,-3.4,-5.7,-23.5,51.9*
S=C1CC2CCCC(C2)N1 (stereo not drawn),0.1,.,-2.8,-4.1,8.7
CN(C(=O)CSc1nnc(N)s1)C1CCCCC1,1.6,4.1,1.7,6.5,1.8
CN1CCN(C(=O)c2cc3c(s2)-c2ccccc2S(=O)(=O)C3)CC1,-0.3,0.9,-0.8,-2.1,19.4
O=C(N/N=C/c1ccc(Br)o1)/C(=C/c1ccc([N+](=O)[O-])cc1)NC(=O)c1ccccc1,0.8,-0.4,2.8,-26.6,46.5*
Cc1ccccc1Cc1c(C)nc2c(C(=O)NCc3ccco3)cnn2c1C,i,0.9,48.4*,.,5.6
COc1ccc([C@H]2CC(=O)C=C(/C=C/c3ccccc3)C2)cc1OC,-1.1,.,-2.6,-10.0,37.8*
Cc1ccc(CNC(=O)CCc2cn(C)c3ccccc23)cc1,-0.3,-3.7,3.9,3.7,-9.9
O=C(NCCn1ccc2ccccc21)C1CCCCC1,i,6.9,-1.8,5.1,-1.0
Cn1c(=O)c2c(nc(-c3ccc(N(CCCl)CCCl)cc3)n2C)n(C)c1=O,i,.,+,-6.9,39.5*
CCOC(=O)Cc1csc(SCC(=O)N2CCN(c3ccccc3)CC2)n1,5.0,.,1.9,1.6,16.2
CC(C)CCNC(=O)c1cc2c(=O)n3ccccc3nc2s1,i,3.0,120.8*,-19.5,25.9
COc1ccc(CCNC(=O)c2cc3c(=O)n4ccccc4nc3n(CC3CCCO3)c2=N)cc1OC (stereo not drawn),-0.5,1.8,3.4,-56.7,3.5
N=c1c(C(=O)NCC2CCCO2)cc2c(=O)n3ccccc3nc2n1Cc1ccccc1 (stereo not drawn),-0.4,0.8,+,-50.7,17.6
N#Cc1cccc(C#N)c1N1CCC(C#N)CC1,0.2,9.1,16.0,0.9,-0.6
CN(C)c1ccc(/C=[N+](\[O-])C2N(c3ccccc3)C(=S)SC2(C)C)cc1 (stereo not drawn),-1.0,5.4,-3.2,-0.6,33.3*
O=C(N1CCC(Cc2ccccc2)CC1)n1ncc(C(O)(c2ccccc2)c2ccccc2)n1,.,.,.,10.7,.
Cc1cc(O)c(C(C)C)cc1N=Cc1ccc(N(C)C)cc1,-3.8,.,-0.7,-0.5,46.5*
SMILES,BH1578 lux ind,3CLpro inhibitor,FBA Mtb inh,PrPC surface inh,GDH-TPI counter
O=C(O)c1ccccc1N1C(=O)c2cccc3cccc(c23)C1=O,-0.6,2.8,-0.9,-44.2,12.0
COc1cccc(/C=N/NC(=O)c2cc3c(OC)c(OC)ccc3[nH]2)c1OC,-0.3,2.4,-3.1,-2.1,33.0*
COc1ccc(C2NC(=O)c3ccccc3O2)c(OC)c1OC (stereo not drawn),-0.3,-0.1,8.8,5.8,4.1
Cc1cc(NCC2CCCO2)n2c(nc3ccccc32)c1C#N (stereo not drawn),-0.3,-2.7,+,-0.9,7.5
CCOC(=O)C1=CC[C@@H](c2ccccc2)N(S(=O)(=O)c2ccc(C)cc2)[C@H]1C#N,.,.,-1.9,0.0,.
COc1ccccc1N1CCN(C(=O)c2cccc(C(=O)N3CCN(c4ccccc4OC)CC3)c2)CC1,i,-4.9,0.8,1.5,4.5
Fc1ccc(-c2ccc(/C=N/n3cnnc3)o2)cc1,-0.5,-3.6,4.2,-3.2,40.6*
COc1cc(/C=N\N=C2/SC(CC(=O)O)C(=O)N2c2ccc(O)cc2)ccc1O (stereo not drawn),-3.2,-0.3,1.2,-4.9,32.0*
O=c1c2ccccc2oc2ccccc12,-0.5,.,1.5,10.4,11.8
OC[C@@H]1CN(Cc2cccnc2)C[C@H](n2cnc3c(NC4CCCC4)ncnc32)O1,-0.2,.,0.3,12.2,11.1
S=c1[nH]ncn2c1cc1oc3ccccc3c12,1.3,-1.1,-1.1,97.1*,6.3
Cc1noc(NS(=O)(=O)c2ccc(NC(=O)c3ccc(OC(C)C)cc3)cc2)c1C,-0.3,2.0,-3.4,-3.3,-1.9
CC[n+]1c(/C=C(\C)Nc2ccccc2)sc2ccccc21,-0.3,4.7,1.4,-6.7,31.0*
COc1cccc(NC(=O)c2ccc3c(c2)OCO3)c1,-0.7,-1.3,0.1,9.5,4.5
Cc1ccccc1N(CC(=O)N/N=C/c1ccc(N(C)C)cc1)C(=O)c1ccccc1,-0.3,3.1,9.7,2.1,40.3*
CCOCCCNC(=O)C(NC(=O)c1ccccn1)c1ccc(C)cc1 (stereo not drawn),.,-8.7,3.9,3.1,2.9
Cc1ccc(Cn2c(=N)c(C(=O)NCc3ccco3)cc3c(=O)n4ccccc4nc32)cc1,i,-0.8,51.6*,-24.2,12.2
CCOC(=O)Cc1csc(NC(=O)/C=C/c2ccco2)n1,-0.2,-1.5,-2.6,-13.3,74.8*
CCOC(=O)c1cnn2c(C(F)(F)F)cc(-c3cn(C)nc3C)nc12,0.6,-5.9,72.3*,-3.2,20.8
CCc1ccc(/C=C2/C(=O)NC(=O)N2C(C)=O)cc1,0.9,-1.5,0.6,-9.3,40.0*
Cn1c(CNC(=O)C2CCCCC2)cc2ccccc21,0.2,1.1,0.7,9.4,3.2
Cc1cc(C)cc(NS(=O)(=O)c2cccs2)c1,i,0.4,-0.9,-1.1,-6.9
CC1(C)OC(=O)C2=C(C[C@@H](C3CCCCC3)O[C@H]2c2ccc(F)cc2)O1,.,.,0.2,0.9,.
CC(=O)c1ccc(N=c2scc(C)n2C(C)C)cc1,-0.2,0.3,2.3,0.0,11.2
CC(C)(C)C(=O)COC(=O)CNC(=O)c1ccc(Oc2ccccc2)cc1,i,0.8,0.5,-1.8,7.4
O=Cc1ccc(N2CCCCCC2)cc1,i,2.5,0.6,7.3,33.8*
COc1ccc(-c2cnnc(N/N=C/c3ccc(OC)c(OC)c3)n2)cc1,-0.7,-8.4,-1.8,-7.6,53.9*
O=Cc1sc(N2CCOCC2)nc1-c1ccccc1,.,4.5,.,.,.
CCCn1nc(C(=O)Oc2ccc3c(C)cc(=O)oc3c2)c2ccccc2c1=O,-0.3,-1.4,+,5.3,6.2
COC(=O)C1=C(O)/C(=C/c2ccc(OCC(=O)Nc3ccc(OC)cc3)cc2)N=C1C,0.6,.,-0.5,-3.7,33.9*

# Compound activity (PubChem)
